# Reference: PubChem BioAssay (Tox21)
# Records with an inconclusive call do not appear. A call without a number means that no potency is given here. Where a structure was tested more than once in an assay, its records may differ in their call. The source made the active and inactive calls. Calls follow the shape of the full dose curve.
# Assays:
# [1] = target: Acetylcholinesterase (Homo sapiens) (UniProt P22303); test: Acetylcholinesterase (AChE) small molecule antagonists: colormetric cell-based qHTS assay (AID 1347395); also: nearly all actives have a fitted effect of over 30% in size; also: potency is read from the fitted curve at half-maximal effect
# Chain of Acetylcholinesterase (Homo sapiens) (P22303 whole entry, looked up): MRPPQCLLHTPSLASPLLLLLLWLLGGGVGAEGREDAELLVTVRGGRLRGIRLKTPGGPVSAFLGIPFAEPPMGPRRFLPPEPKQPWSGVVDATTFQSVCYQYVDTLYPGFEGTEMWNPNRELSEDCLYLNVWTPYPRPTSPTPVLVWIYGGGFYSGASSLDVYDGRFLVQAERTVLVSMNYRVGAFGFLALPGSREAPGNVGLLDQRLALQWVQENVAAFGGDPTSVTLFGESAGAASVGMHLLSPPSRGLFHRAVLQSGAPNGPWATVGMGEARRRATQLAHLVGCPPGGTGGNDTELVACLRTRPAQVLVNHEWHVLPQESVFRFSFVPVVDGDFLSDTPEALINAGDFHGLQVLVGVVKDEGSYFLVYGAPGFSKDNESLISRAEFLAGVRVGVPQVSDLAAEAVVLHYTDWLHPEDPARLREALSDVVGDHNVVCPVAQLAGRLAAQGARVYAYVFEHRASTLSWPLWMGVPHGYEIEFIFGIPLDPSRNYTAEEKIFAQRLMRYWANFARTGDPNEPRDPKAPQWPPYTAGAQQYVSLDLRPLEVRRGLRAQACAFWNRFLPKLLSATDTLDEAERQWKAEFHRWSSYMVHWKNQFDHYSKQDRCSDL
# How it was run: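 Quantitative HTS in attached SH-SY5Y cells: 30 min compound exposure, then 90 min with acetylthiocholine and DTNB at 37 C; colour from thiocholine reports AChE activity.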
# [2] = target: Acetylcholinesterase (Homo sapiens) (UniProt P22303); test: Acetylcholinesterase (AChE) small molecule antagonists: enzyme-based qHTS assay (AID 1347397); conditions: Potency: AChE enzyme activity inhibition; outcome: AChE enzyme activity inhibition; also: nearly all actives have a fitted effect of over 55% in size; also: potency is read from the fitted curve at half-maximal effect
# How it was run: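 Human recombinant acetylcholinesterase; substrate acetylthiocholine; thiocholine quantified with DTNB (colorimetric). Compound preincubation 30 min RT; reaction 10 min RT.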
# [3] = target: Acetylcholinesterase (Homo sapiens) (UniProt P22303); test: Acetylcholinesterase (AChE) small molecule antagonists: fluorescence cell-based qHTS assay (AID 1347398); conditions: Potency: AChE activity; outcome: AChE activity; also: nearly all actives have a fitted effect of over 50% in size; also: potency is read from the fitted curve at half-maximal effect
# How it was run: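 Thiocholine generated from acetylthiocholine by SH-SY5Y cell AChE is detected with Thiolite Green (Ex/Em 490/520 nm) after 40 min at room temperature, following 30 min compound pretreatment at 37 C.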
# [4] = target: Acetylcholinesterase (Homo sapiens) (UniProt P22303); test: Acetylcholinesterase (AChE) small molecule antagonists: enzyme-based qHTS assay with human liver microsomes (AID 1347399); conditions: Potency: qHTS inhibition; outcome: qHTS inhibition; also: nearly all actives have a fitted effect of over 60% in size
# How it was run: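 Recombinant human AChE (50 mU/mL in the enzyme mix) and human liver microsomes (0.25 mg/mL final) were preincubated with compound and NADPH (0.25 mg/mL final) for 30 min at 37 C. Acetylthiocholine/DTNB was then added; thiocholine was read colorimetrically after 10 min at room temperature.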
structure (smiles),measurement,setting,value
C=CC(C)(CCC=C(C)C)OC(=O)/C=C/c1ccccc1 (stereo not given),Potency,[1],inactive
same,Potency,[2],inactive
same,Potency,[3],inactive
same,Potency,[4],inactive
C=CC/C=C/C,Potency,[1],inactive
same,Potency,[2],inactive
same,Potency,[3],inactive
same,Potency,[4],inactive
O=C(c1ccccc1)C1(O)CCCCC1,Potency,[1],inactive
same,Potency,[2],inactive
same,Potency,[3],inactive
same,Potency,[4],inactive
O=C(c1ccccc1)c1ccc(O)c(O)c1O,Potency,[1],inactive
same,Potency,[2],inactive
same,Potency,[3],inactive
same,Potency,[4],inactive
O=C1c2ccccc2C(=O)c2c1ccc(O)c2O,Potency,[1],inactive
same,Potency,[2],inactive
same,Potency,[3],inactive
same,Potency,[4],inactive
C1=CCCC1,Potency,[1],inactive
same,Potency,[2],inactive
same,Potency,[3],inactive
same,Potency,[4],inactive
CCC(C(=O)NC(N)=O)c1ccccc1 (stereo not given),Potency,[1],inactive
same,Potency,[2],inactive
same,Potency,[3],inactive
same,Potency,[4],inactive
C[C@H](NC(CCc1ccccc1)C(=O)O)C(=O)N1CCC[C@H]1C(=O)O (stereo not given in full),Potency,[1],inactive
same,Potency,[2],inactive
same,Potency,[3],inactive
same,Potency,[4],inactive
C[C@@H]1O[C@@H](O[C@@H]2[C@@H](O)[C@H](OCCc3ccc(O)c(O)c3)O[C@H](CO[C@@H]3O[C@H](CO)[C@@H](O)[C@H](O)[C@H]3O)[C@H]2OC(=O)/C=C/c2ccc(O)c(O)c2)[C@H](O)[C@H](O)[C@H]1O,Potency,[1],inactive
same,Potency,[2],inactive
same,Potency,[3],inactive
same,Potency,[4],inactive
COc1cc(O)c(C(=O)c2ccccc2)cc1S(=O)(=O)O,Potency,[1],inactive
same,Potency,[2],inactive
same,Potency,[3],inactive
same,Potency,[4],inactive
N[C@H]1CN(c2c(F)cc3c(=O)c(C(=O)O)cn(C4C[C@H]4F)c3c2Cl)CC12CC2 (stereo not given in full),Potency,[1],inactive
same,Potency,[2],inactive
same,Potency,[3],inactive
same,Potency,[4],inactive
C=C(C)C(=O)OCc1ccccc1,Potency,[1],inactive
same,Potency,[2],inactive
same,Potency,[3],inactive
same,Potency,[4],inactive
O=C(CC(=O)c1ccccc1)c1ccccc1,Potency,[1],inactive
same,Potency,[2],inactive
same,Potency,[3],inactive
same,Potency,[4],inactive
Clc1cccc(C(c2ccc3nc[nH]c3c2)n2ccnc2)c1 (stereo not given),Potency,[1],inactive
same,Potency,[2],inactive
same,Potency,[3],inactive
same,Potency,[4],inactive
CCCC(=O)O[C@]1(C(=O)CO)CC[C@H]2[C@@H]3CCC4=CC(=O)CC[C@]4(C)[C@H]3[C@@H](O)C[C@@]21C,Potency,[1],inactive
same,Potency,[2],inactive
same,Potency,[3],inactive
same,Potency,[4],inactive
CCCCCC/C=C/C(=O)OC,Potency,[1],inactive
same,Potency,[2],inactive
same,Potency,[3],inactive
same,Potency,[4],inactive
CCCCC(CC)COC(C)=O (stereo not given),Potency,[1],inactive
same,Potency,[2],inactive
same,Potency,[3],inactive
same,Potency,[4],inactive
CCCCCC(CC)OC(=O)CCCOc1ccc(Cl)cc1Cl (stereo not given),Potency,[1],inactive
same,Potency,[2],inactive
same,Potency,[3],inactive
same,Potency,[4],inactive
CCc1nc(N)nc(N)c1-c1ccc(Cl)cc1,Potency,[1],inactive
same,Potency,[2],inactive
same,Potency,[3],inactive
same,Potency,[4],inactive
C[C@@H](NCCCc1cccc(C(F)(F)F)c1)c1cccc2ccccc12,Potency,[1],inactive
same,Potency,[2],inactive
same,Potency,[3],inactive
same,Potency,[4],inactive
CCCCCC[C@@H](O)C/C=C\CCCCCCCC(=O)O,Potency,[1],inactive
same,Potency,[2],inactive
same,Potency,[3],inactive
same,Potency,[4],inactive
CCc1ccc(CCOc2ccc(CC3SC(=O)NC3=O)cc2)nc1 (stereo not given),Potency,[1],inactive
same,Potency,[2],inactive
same,Potency,[3],inactive
same,Potency,[4],inactive
CC(=O)SC[C@@H](C)C(=O)N1CCC[C@H]1C(=O)N[C@@H](Cc1ccccc1)C(=O)O,Potency,[1],inactive
same,Potency,[2],inactive
same,Potency,[3],inactive
same,Potency,[4],inactive
CCCCCCCCSCCO,Potency,[1],inactive
same,Potency,[2],inactive
same,Potency,[3],inactive
same,Potency,[4],inactive
CC1(C)S[C@@H]2[C@H](NC(=O)Cc3ccccc3)C(=O)N2[C@H]1C(=O)O (tested in a mixture with another compound),Potency,[1],inactive
same,Potency,[2],inactive
same,Potency,[3],inactive
same,Potency,[4],inactive
CCCCCOC(C)=O,Potency,[1],32.1 µM (active) and inactive
same,Potency,[2],inactive
same,Potency,[3],inactive
same,Potency,[4],inactive
O=C1CCC(C2CCCCC2)CC1,Potency,[1],inactive
same,Potency,[2],inactive
same,Potency,[3],inactive
same,Potency,[4],inactive
CC(=O)CC(=O)c1ccccc1,Potency,[1],inactive
same,Potency,[2],inactive
same,Potency,[3],inactive
same,Potency,[4],inactive
CCOC(=O)c1ccc(O)cc1,Potency,[1],inactive
same,Potency,[2],inactive
same,Potency,[3],inactive
same,Potency,[4],inactive
CC1(C)SC(C)(C)SC(C)(C)S1,Potency,[1],inactive
same,Potency,[2],inactive
same,Potency,[3],inactive
same,Potency,[4],inactive
Cc1cccc(C)c1NC(=O)CN1CCCC1,Potency,[1],inactive
same,Potency,[2],inactive
same,Potency,[3],inactive
same,Potency,[4],inactive
CC1CC(O)CC(C)(C)C1 (stereo not given),Potency,[1],inactive
same,Potency,[2],inactive
same,Potency,[3],inactive
same,Potency,[4],inactive
O=C(Nc1cccc(C(F)(F)F)c1)c1cc(Br)cc(Br)c1O,Potency,[1],inactive
same,Potency,[2],inactive
same,Potency,[3],inactive
same,Potency,[4],inactive
C[C@]12C[C@H](O)[C@H]3[C@@H](CCC4=CC(=O)CC[C@@]43C)[C@@H]1CC[C@@H]2C(=O)CO,Potency,[1],inactive
same,Potency,[2],inactive
same,Potency,[3],inactive
same,Potency,[4],inactive
CCCCCCCCCCCCN1CCCCCC1=O,Potency,[1],inactive
same,Potency,[2],inactive
same,Potency,[3],inactive
same,Potency,[4],inactive
Oc1ccc(Sc2ccc(O)cc2)cc1,Potency,[1],inactive
same,Potency,[2],inactive
same,Potency,[3],inactive
same,Potency,[4],inactive
C=Cc1ccncc1,Potency,[1],inactive
same,Potency,[2],inactive
same,Potency,[3],inactive
same,Potency,[4],inactive
COC(Cc1ccccc1)OC,Potency,[1],inactive
same,Potency,[2],inactive
same,Potency,[3],inactive
same,Potency,[4],inactive
CCC(C)(C)OC,Potency,[1],inactive
same,Potency,[2],inactive
same,Potency,[3],inactive
same,Potency,[4],inactive
O=C(COCCOCCOCC(=O)Nc1c(I)cc(I)c(C(=O)O)c1I)Nc1c(I)cc(I)c(C(=O)O)c1I,Potency,[1],inactive
same,Potency,[2],inactive
same,Potency,[3],inactive
same,Potency,[4],inactive
C=C(C)C(=O)OCCCCCCCCCCCCCCCCCC,"activity, negative = inhibition",[1],0.231% [at 23.6 µM] (inactive)
same,"activity change, negative = inhibition",[2],0.946% [at 23.6 µM] (inactive)
same,"activity change, negative = inhibition",[3],2.72% [at 23.8 µM] (inactive)
same,"activity change, negative = inhibition",[4],0.563% [at 23.6 µM] (inactive)
BrCCOc1ccccc1,Potency,[1],inactive
same,Potency,[2],inactive
same,Potency,[3],inactive
same,Potency,[4],inactive
O=CCCCC=O,Potency,[1],inactive
same,Potency,[2],inactive
same,Potency,[3],inactive
same,Potency,[4],inactive
CCCCCCC(C)OC(=O)COc1nc(F)c(Cl)c(N)c1Cl (stereo not given),Potency,[1],inactive
same,Potency,[2],inactive
same,Potency,[3],inactive
same,Potency,[4],inactive
C=CC(=O)OCCOCCOC(=O)C=C,Potency,[1],inactive
same,Potency,[2],inactive
same,Potency,[3],inactive
same,Potency,[4],inactive
CC/C=C\CC/C=C/C(OCC)OCC,Potency,[1],inactive
same,Potency,[2],inactive
same,Potency,[3],inactive
same,Potency,[4],inactive
COc1ccc(Cc2cnc(N)nc2N)cc1OC,Potency,[1],inactive
same,Potency,[2],inactive
same,Potency,[3],inactive
same,Potency,[4],inactive
CCCCC(C=O)CC (stereo not given),Potency,[1],inactive
same,Potency,[2],inactive
same,Potency,[3],inactive
same,Potency,[4],inactive
CCCc1nn(C)c2c(=O)[nH]c(-c3cc(S(=O)(=O)N4CCN(C)CC4)ccc3OCC)nc12,Potency,[1],inactive
same,Potency,[2],inactive
same,Potency,[3],inactive
same,Potency,[4],inactive
CCOC(=O)c1cccc(N)c1,outcome,[1],inactive
same,outcome,[2],inactive
same,outcome,[3],inactive
same,outcome,[4],inactive
C=CCCCCCCCCCCCCCCCC,"activity, negative = inhibition",[1],2.13% [at 10.5 µM] (inactive)
same,"activity change, negative = inhibition",[2],-0.28% [at 10.5 µM] (inactive)
same,"activity change, negative = inhibition",[3],3.23% [at 10.5 µM] (inactive)
same,"activity change, negative = inhibition",[4],-0.261% [at 10.5 µM] (inactive)
c1ccc2c(c1)ccc1ccccc12,Potency,[1],inactive
same,Potency,[2],inactive
same,Potency,[3],inactive
same,Potency,[4],inactive
CN1C[C@H](C(=O)N[C@]2(C)O[C@@]3(O)[C@@H]4CCCN4C(=O)[C@H](Cc4ccccc4)N3C2=O)C[C@@H]2c3cccc4[nH]cc(c34)C[C@H]21,Potency,[1],19.5 µM (active)
same,Potency,[2],30.9 µM (active)
same,Potency,[3],8.71 µM (active)
same,Potency,[4],inactive
OB(O)O,Potency,[1],inactive
same,Potency,[2],inactive
same,Potency,[3],inactive
same,Potency,[4],inactive
Nc1ccn([C@@H]2O[C@H](CO)[C@@H](O)C2O)c(=O)n1 (stereo not given in full),Potency,[1],inactive
same,Potency,[2],inactive
same,Potency,[3],inactive
same,Potency,[4],inactive
CCc1nccnc1CC,"activity, negative = inhibition",[1],2.95% [at 23.6 µM] (inactive)
same,"activity change, negative = inhibition",[2],-0.515% [at 23.6 µM] (inactive)
same,"activity change, negative = inhibition",[3],3.3% [at 23.8 µM] (inactive)
same,"activity change, negative = inhibition",[4],0.443% [at 23.6 µM] (inactive)
CCO/C([O-])=N/c1c[n+](N2CCOCC2)no1,Potency,[1],inactive
same,Potency,[2],inactive
same,Potency,[3],inactive
same,Potency,[4],inactive
CCN(O)CC,Potency,[1],inactive
same,Potency,[2],inactive
same,Potency,[3],inactive
same,Potency,[4],inactive
COC(=O)c1ccccc1C(=O)O,Potency,[1],inactive
same,Potency,[2],inactive
same,Potency,[3],inactive
same,Potency,[4],inactive
OCCN1CCNCC1,Potency,[1],inactive
same,Potency,[2],inactive
same,Potency,[3],inactive
same,Potency,[4],inactive
